This is a sample that favours compounds with a hit; in the whole collection about 12% have one here.
AmpC inh no detg = inhibitors of E. coli AmpC beta-lactamase without detergent; AmpC nitrocefin hydrolysis, absorbance 480 nm, 0.0001% Triton; Potency, µM (titrated, usually from 57.1 µM), actives largely listed as inhibitors; 330,000 compounds, 0.52% hits; AID 485341; further: nearly all actives have a fitted effect of over 20% in size
Target sequence (P00811 whole entry, looked up): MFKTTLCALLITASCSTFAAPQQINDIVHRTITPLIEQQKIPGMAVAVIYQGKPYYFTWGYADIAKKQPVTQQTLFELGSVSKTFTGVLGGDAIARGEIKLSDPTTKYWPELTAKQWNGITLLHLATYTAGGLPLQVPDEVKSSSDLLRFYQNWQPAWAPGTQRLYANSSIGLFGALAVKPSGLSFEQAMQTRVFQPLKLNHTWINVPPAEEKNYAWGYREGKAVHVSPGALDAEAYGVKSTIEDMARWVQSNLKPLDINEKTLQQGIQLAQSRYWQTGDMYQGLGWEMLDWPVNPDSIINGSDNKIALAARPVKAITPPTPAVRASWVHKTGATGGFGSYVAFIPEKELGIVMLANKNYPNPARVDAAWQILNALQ
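AmpC (5.3 nM in the dispensed reagent) in 20 mM phosphate pH 7.0 with 0.01% (detergent screen) or 0.0001% Triton X-100 was preincubated with compounds for 15 min at room temperature. Nitrocefin was then added from an 800 uM solution, and hydrolysis was followed at 480 nm.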
Pf growth 96h = inhibits malaria parasite growth, 96 h; 320,000 compounds, 6.9% hits; Potency, µM (highest dose often 28.7 µM), actives largely listed as inhibitors; P. falciparum luciferase reporter growth, 96 h
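Parasite growth measured via integrated firefly luciferase reporter in P. falciparum. Infected erythrocytes at 2% hematocrit, 0.05% parasitemia final were treated 96 hours at 37 C under 5% CO2, and luminescence was read.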
Pf growth 48h = P. falciparum growth inhibition at 48 hours (one generation); P. falciparum luciferase growth in erythrocytes, 48 h; Potency, µM (titrated, usually from 28.7 µM), most hits filed as inhibitors; 310,000 compounds, 5.9% hits
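Compounds are pin-transferred into medium, infected erythrocytes (2% hematocrit, 0.1% parasitemia final) are added, and plates sit one parasite generation at 37 C in 5% CO2. Detection reagent is then added and luminescence measured.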
Sm TGR inh = blocks Schistosoma mansoni thioredoxin glutathione reductase; purified TGR, DTNB reduction, TNB absorbance 405 nm; Potency, µM (highest dose often 114 µM), usual class: inhibitors; 360,000 compounds, 3% hits; further: nearly all actives have a fitted effect of over 60% in size
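Kinetic colorimetric format: TGR-catalysed, NADPH-driven DTNB reduction monitored via TNB absorbance. Enzyme dispensed at 20 nM; compound exposure 15 min at room temperature before reaction start.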
SARS PLP yeast = inhibitors of SARS-CoV papain-like protease in yeast. 330,000 compounds, 0.19% hits. Potency, µM (titrated, usually from 32.9 µM), usual class: activators. S. cerevisiae expressing SARS-CoV PLpro, growth rescue; calls by dose curve; further: nearly all actives have a fitted effect of over 55% in size
AmpC inh detg = inhibitors of E. coli AmpC beta-lactamase with detergent; AmpC hydrolysis of nitrocefin, absorbance 480 nm, 0.01% Triton; Potency, µM (doses to about 114 µM), hits mostly inhibitors; 370,000 compounds, 0.041% hits; further: nearly all actives have a fitted effect of over 25% in size
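20 mM phosphate pH 7.0 + 0.01% (detergent screen) or 0.0001% Triton X-100; 5.3 nM AmpC reagent; cpd preinc 15 min RT; nitrocefin (800 uM stock) to start; A480 q20 s × 4 min; Activity was normalised to no-enzyme and no-compound control wells.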
Numbers stand for hits; . = inactive; ? = inconclusive; / = no result given; [ ] = dose if it differs, or a comment. Unless noted, the call rests on the fitted dose curve; in most records, active means well fitted curve in the direction sought with a large enough effect; inconclusive means small, poorly fitted or top-dose-only effect, or another doubt; inactive means no such curve, though single readings can be large; an effect the other way counts as inactive or inconclusive.

SMILES	AmpC inh no detg	Pf growth 96h	Pf growth 48h	Sm TGR inh	SARS PLP yeast	AmpC inh detg
CCOc1ccc(Nc2c(S(=O)(=O)c3ccccc3)cnc3ccc(CC)cc23)cc1	/	/	/	.	/	.
CN1c2ccccc2C(C)(C)C12CC(CCl)=NO2 (stereo not drawn)	.	.	.	40µM	.	.
CC(C)C(NC(=O)c1ccccc1)C(=O)OCc1cc([N+](=O)[O-])cc2c1OCOC2 (stereo not drawn)	.	.	.	.	.	.
Fc1ccc(NC(=S)Nc2cccc3cnccc23)cc1	.[11.4 µM]	?	?	45µM	.	.
O=C(Nc1nnc(CC2=CCCCC2)s1)Nc1ccccc1F	.	.	.	.	.	.
c1cncc(-c2nc(NCCCN3CCOCC3)c3c4c(sc3n2)CCC4)c1	.	?	12µM	.	.	.
COC(=O)c1c(NC(=O)c2ccc(S(=O)(=O)N3CCOCC3)cc2)sc2c1CCN(C)C2	.	?	13µM	.	.	?
NC(=O)NC(=O)Nc1ccccc1Cl	.	10.4µM	.	.	.	.
CC(C)n1cc(CN2CCN(CCc3ccccc3)C(CCO)C2)cn1 (stereo not drawn)	.	15µM	.	.	.	.
COc1ccc(S(=O)(=O)N(Cc2nc(-c3ccccc3)no2)C2CCCCC2)cc1	/	/	/	.	/	.
C=CCNC(=O)/C(=C/c1cn(-c2ccccc2)nc1-c1cccc([N+](=O)[O-])c1)NC(=O)c1ccccc1	.	4.1µM	?	.	.	.
CC1/C(=N/O)CC(c2ccccc2)NC1c1ccccc1 (stereo not drawn)	.	?	/	.	.	?
Cc1ccc(C(=O)NCCC(=O)NCc2ccco2)cc1	.	10µM	.	.	.	?
CC1C(=O)N2CCCc3cc(NC(=O)C(=O)NCCN4CCOCC4)cc1c32 (stereo not drawn)	.	.	.	.	.	.
COc1ccccc1N1CCN(c2ncc3c(n2)CCN(Cc2ccc(C)s2)C3)CC1	/	/	/	.	/	.
O=C(CSc1nnnn1Cc1ccccc1)NCC(=O)c1ccccc1	.	.	.	50µM	.	.
Cc1ccc(C2NC(=O)CCC2[N+](=O)[O-])cc1 (stereo not drawn)	.	?	.	.	.	.
COc1cccc(Oc2cn[nH]c2-c2ccc(OCC(=O)NN)cc2O)c1	.	?	?	.	.	.
CCN(CC)c1ccc(NC(=O)c2cccn2-c2nnc(N3CCCCC3)s2)c(C)c1	/	/	/	.	/	.
NC(=O)C1CCCN(C(=O)c2ccc(-c3cccc(Cl)c3Cl)o2)C1 (stereo not drawn)	.	.	.	.	.	.
COc1ccc(NC(=O)Cc2ccc(Cl)cc2)cc1S(=O)(=O)N1CCCCC1	.	10.4µM	?	.	.	.
CCOC(=O)C1=C(C)NC(SC)=C(C#N)C1CC(C)C (stereo not drawn)	.	?	1.7µM	.	.	.
Cc1ccc2oc3c(c(=O)c2c1)C(c1ccc(F)cc1)N(CCCN1CCOCC1)C3=O (stereo not drawn)	.	?	/	32µM	.	.
Cc1ccc(S(=O)(=O)N2CCN(C(=O)CC(C)n3nc(C)c(Cl)c3C)CC2)cc1 (stereo not drawn)	.	.	.	.	.	.
Cc1ccc(S(=O)(=O)N2CCOCC2)cc1NC(=O)COc1cccc(Oc2ccccc2)c1	.	?	?	.	.	.
SMILES	AmpC inh no detg	Pf growth 96h	Pf growth 48h	Sm TGR inh	SARS PLP yeast	AmpC inh detg
COCCCN1C(=O)c2[nH]nc(-c3ccccc3O)c2C1c1ccc(OC)cc1 (stereo not drawn)	/	/	/	.	/	.
Cc1ccccc1C(=O)c1c[nH]c(C(=O)NCCc2ccccn2)c1	.	9.3µM	12µM	.	.	?
Cc1ccn2c(=O)c(C(=O)NCCc3ccccc3)c(O)nc2c1	/	/	/	.	/	.
Clc1ccc(Nc2nc(N3CCOCC3)nc(N3CCOCC3)n2)cc1Cl	.	13µM	?	.	.	.
COc1ccc2c(c1)C(C)=CC(C)(C)N2S(=O)(=O)c1ccc(C)cc1	.	.	?	.	.	.
O=C1NC(=Nc2ccc(O)cc2)S/C1=C/c1ccco1	10µM	?	.	25.1µM	.	.
CCOc1ccc(C2C(C(=O)/C=C/c3ccco3)=C(O)C(=O)N2CCN2CCOCC2)cc1OC (stereo not drawn)	.	.	.	5µM	.	.
O=C(COC(=O)c1cc(=O)[nH]c(=O)[nH]1)NCc1ccccc1	.	.	.	.	.	.
COc1ccc(-n2nc(C(=O)NCC(=O)Nc3ccc(F)cc3)c3ccccc3c2=O)cc1	.	.	12µM	.	.	.
O=C(CSc1nnc(CNC(=O)c2cccc(F)c2)n1-c1ccccc1)Nc1ccccc1F	/	/	/	.	/	.
COc1ccc(NC(=S)NC(C)C(c2ccccc2)N2CCOCC2)cc1 (stereo not drawn)	.[11.4 µM]	15µM	?	.	.	?
N#CC(c1nc2ccccc2nc1N1CCCC1)S(=O)(=O)c1cccs1 (stereo not drawn)	.	.	.	.	.	.
O=C(NCC1CCCCC1)c1ccc(F)c(S(=O)(=O)N2CCOCC2)c1	.	7.38µM	?	.	.	.
CCOC(=O)CSc1nc2cc3c(cc2cc1CC)OCCO3	.	12µM	?	?	.	.
Cc1cc(Cl)c2oc(C(=O)NCCN3CCCCC3CO)c(C)c2c1 (stereo not drawn)	.	13.1µM	?	.	.	?
Cc1nc(Oc2ccccc2C)c2oc3ccccc3c2n1	/	/	/	?	/	.
CCN(CC)CCNC(=O)c1ccc(NC(=O)c2ccc(Cl)c(S(=O)(=O)N3CCCCCC3)c2)cc1	.	.	1.7µM	.	.	.
CCCCNC(=O)c1cc2c(=O)n3cccc(C)c3nc2n(CCN2CCOCC2)c1=N	.	?	3.7µM	.	.	.
CCOc1ccc(S(=O)(=O)NCCC(=O)N(C)Cc2cccs2)cc1	.	.	.	.	.	.
CCCCN(CCCNc1ncnc2nc[nH]c12)c1ccccc1	.	12µM	?	.	.	.
COc1ccc(-n2cc(CNCCCn3ccnc3)c(-c3ccccc3Cl)n2)cc1	.	.	1.5µM	?	.	.
CC1=C(C(=O)Nc2ccccc2C(=O)N2CCC(C)CC2)SCCO1	.	.	13µM	.	.	.
O=C(c1ccc(-c2nnc(Nc3ccccc3)c3ccccc23)cc1)N1C[C@H]2C[C@H](C1)c1cccc(=O)n1C2	.	3.7µM	13.1µM	.	.	.

Screening results (PubChem BioAssay)
